From PubChem BioAssay (NCATS)
Results filed as inconclusive are left out. Calls of active or inactive are those of the source. Unless noted, calls follow the shape of the dose curve; as a rule, active = well fitted cell-killing curve with a large enough effect; inconclusive = small, poorly fitted or top-dose-only effect; inactive = flat fitted curve, though single readings scatter.

Experiments:
[1] = Cell Viability - LYMP2-025 (AID 976);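 also: series mostly up to about 92 µM; plate controls were DMSO only for no effect and tetraoctylammonium bromide control for full effect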
Summary of the method: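 Seed 2500 LYMP2-025 cells/well; 5 hr at 37 C; add compound; 24 hr at 37 C; add CellTiter-Glo; 30 min RT; read luminescence. AC50 from Hill-modelled concentration-response.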

[2] = Cell Viability - LYMP2-002 (AID 977);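 also: series mostly up to about 92 µM; plate controls were DMSO only for no effect and 92 µM tetraoctylammonium bromide for full effect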
Summary of the method: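 Luminescent ATP readout (CellTiter-Glo, 30 min room temperature) after 24 h compound exposure at 37 C of a human lymphoblastoid line, 2500 cells/well. AC50 values derived by standard Hill fitting of qHTS concentration-response data.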

[3] = Cell Viability - LYMP2-006 (AID 978); also: series mostly up to about 92 µM; % is scaled to controls: 0 for no effect and ±100 for the full control effect; nearly all actives have a fitted effect of over 60% in size
Summary of the method: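 Cells are seeded at 2500 per well and rested 5 hr at 37 C. Compounds are added across a concentration series for 24 hr at 37 C, after which ATP is quantified by luciferase luminescence.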

[4] = Cell Viability - LYMP2-007 (AID 979);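 also: cells exposed to compound for 24 h before reading; 0% = DMSO only and the negative end = 92 µM tetraoctylammonium bromide; nearly all actives have a fitted effect of over 60% in size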
Summary of the method: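 Luminescent ATP signal (CellTiter-Glo) serves as the viability read-out after 24 hr compound treatment of lymphoblastoid cells in complete medium at 37 C. Concentration-response data were fitted to the Hill equation to give AC50 values.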

[5] = Cell Viability - LYMP2-008 (AID 980); also: % is scaled to controls: 0 for no effect and ±100 for the full control effect; nearly all actives have a fitted effect of over 60% in size
Summary of the method: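 qHTS, human lymphoblastoid line, 2500 cells/well; 5 hr preincubation, 24 hr compound, 37 C. CellTiter-Glo ATP luminescence. AC50 via Hill equation. Tetraoctylammonium bromide positive control.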

[6] = Cell Viability - LYMP2-010 (AID 981); also: % is scaled to controls: 0 for no effect and ±100 for the full control effect; nearly all actives have a fitted effect of over 55% in size
Summary of the method: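 Luminescent ATP signal (CellTiter-Glo) served as the viability read-out. Cells of the human lymphoblastoid line were treated with compound over a concentration range for 24 hours at 37 C, and AC50 values came from Hill-equation modeling.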

[7] = Cell Viability - LYMP2-012 (AID 982);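 also: cellular ATP by luciferase luminescence where a drop means cytotoxicity; cells exposed to compound for one day before reading; 0% = DMSO only and full loss = 92 µM tetraoctylammonium bromide; nearly all actives have a fitted effect of over 55% in size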
[8] = Cell Viability - LYMP2-014 (AID 983);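 also: series mostly up to about 92 µM; plate controls were DMSO only for no effect and 92 µM tetraoctylammonium bromide for full effect; nearly all actives have a fitted effect of over 50% in size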
Summary of the method: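 Luminescent ATP signal (CellTiter-Glo, 30 min at room temperature) serves as the viability read-out after 24 hr compound exposure at 37 C. Cells were seeded at 2500 per well and settled 5 hr beforehand.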

[9] = Cell Viability - LYMP2-016 (AID 984); also: % is scaled to controls: 0 for no effect and ±100 for the full control effect; nearly all actives have a fitted effect of over 55% in size
Summary of the method: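 Cells were seeded at 2500 per well and rested 5 hr before a 24 hr compound exposure at 37 C. Viability was then gauged as cellular ATP by luciferase luminescence, with AC50 values fitted to the Hill equation.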

[10] = Cell Viability - LYMP2-020 (AID 986);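 also: series mostly up to about 92 µM; plate controls were DMSO only for no effect and tetraoctylammonium bromide at 92 µM for full effect; nearly all actives have a fitted effect of over 55% in size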
Summary of the method: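 Luminescent ATP signal (CellTiter-Glo, 30 min at room temperature) is the read-out after 24 h compound treatment of lymphoblastoid cells at 37 C. AC50 values come from Hill-equation fits across concentrations.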

[11] = Cell Viability - LYMP2-022 (AID 987)
Summary of the method: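 qHTS: human lymphoblastoid cells 2500/well; 5 hr 37 C; cpd added; 24 hr 37 C; CellTiter-Glo, 30 min RT; luminescence. AC50 via Hill fit; tetraoctylammonium bromide positive ctrl.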

[12] = Cell Viability - LYMP2-024 (AID 988);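 also: plate controls were DMSO only for no effect and 92 µM tetraoctylammonium bromide for full effect; nearly all actives have a fitted effect of over 60% in size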
Summary of the method: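 Steps: seed 2500 cells/well, 5 hr 37 C; add compound, 24 hr 37 C; add CellTiter-Glo, 30 min room temperature; read luminescence. AC50 derived by Hill modelling of concentration-dependent ATP loss.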

[13] = Cell Viability - LYMP2-026 (AID 989); also: % is scaled to controls: 0 for no effect and ±100 for the full control effect; nearly all actives have a fitted effect of over 50% in size
Summary of the method: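 Luminescent ATP signal (CellTiter-Glo, 30 min room temperature) measures viable lymphoblastoid cells after 24 hr compound treatment at 37 C. Decreased ATP reflects acute toxicity; AC50 values come from Hill-equation modeling.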

[14] = Cell Viability - LYMP1-002 - Assay at 24 hr (AID 993); also: % is scaled to controls: 0 for no effect and ±100 for the full control effect
Summary of the method: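 Cells plated 2500/well, 5 hr 37 C; compounds added, 24 hr 37 C; CellTiter-Glo added, 30 min RT; luminescence read. Tetraoctylammonium bromide positive control. Hill-equation AC50.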

[15] = Cell Viability - LYMP1-002 - Assay at 40 hr (AID 994)
Summary of the method: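 Luminescent ATP signal served as the viability readout, with decreases taken as toxicity. Cells were treated with compounds across a concentration range for 40 hours at 37 C, and AC50 values came from standard Hill modeling.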

[16] = qHTS Assay for Identification of Small Molecule Inducers of Hypoxia Response (AID 2120; active = well fitted curve in the direction sought with a large enough effect in the signal ratio, with a control signal flat, not every such curve was filed as active; the % refers to the signal ratio; also: 0% is about no effect)
Summary of the method: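 ME-180 HRE-bla cells plated in Opti-MEM/0.5% dialyzed FBS, rested 4-5 h, then dosed with compound titrations by pin tool. After 17 h at 37 degrees C, CCF4 dye loaded 2.5 h at RT; 460/530 nm ratio gave %Activity and AC50.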

[17] = molecular target: Estrogen receptor (Homo sapiens) (UniProt P03372); experiment: qHTS assay for small molecule antagonists of estrogen receptor alpha signaling (AID 588513; active = well fitted curve in the direction sought with a large enough effect in the signal ratio, with a control signal flat, not every such curve was filed as active; the % refers to the signal ratio; also: % is scaled to controls: 0 for no effect and ±100 for the full control effect)
Summary of the method: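 Fluorescence from CCF4 substrate after 2 h at room temperature gave reporter activity; cells had been exposed to compound and 0.5nM 17-beta-estradiol for 18 h at 37 C. Hill-equation fitting yielded IC50 and maximal response.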

[18] = molecular target: Estrogen receptor (Homo sapiens) (UniProt P03372); experiment: qHTS assay for small molecule agonists of estrogen receptor alpha signaling (AID 588514; calls by dose curve;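 also: 0% = vehicle only and 100% = reference agonist; nearly all actives have a fitted effect of over 70% in size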)
Summary of the method: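 Cells were plated at 5000/well, incubated 4 hrs at 37 C, dosed with compound titration series, incubated 18 hrs at 37 C, loaded with CCF4 dye for 2 hrs at RT, then fluorescence was read.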

[19] = Cell Viability - LYMP2-018 (AID 985);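 also: plate controls were DMSO only for no effect and tetraoctylammonium bromide at 92 µM for full effect; nearly all actives have a fitted effect of over 50% in size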
Summary of the method: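 Luminescent ATP signal (CellTiter-Glo, read after 30 min at room temperature) reports viable cells after 24 hr compound treatment at 37 C. Concentration-response data were fitted to the standard Hill equation for AC50.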

[20] = molecular target: Androgen receptor (Homo sapiens) (UniProt P10275); experiment: qHTS assay for small molecule agonists of androgen receptor signaling (AID 588515; active = well fitted curve in the direction sought with a large enough effect in the signal ratio, with a control signal flat; the % refers to the signal ratio; also: % is scaled to controls: 0 for no effect and ±100 for the full control effect); details: AR-UAS-bla HEK293, beta-lactamase ratio, agonist 16 h; hits give high values
Summary of the method: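 EC50 and efficacy came from Hill fits of titrations (up to 92 uM) normalized to 30 nM R1881 as 100% and DMSO as 0%. Compound exposure was 16 h at 37 C on AR-UAS-bla HEK293 cells, with a 405/460/530 nm CCF4 fluorescence read.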

Estrogen receptor (Homo sapiens), sequence (P03372 whole entry, looked up): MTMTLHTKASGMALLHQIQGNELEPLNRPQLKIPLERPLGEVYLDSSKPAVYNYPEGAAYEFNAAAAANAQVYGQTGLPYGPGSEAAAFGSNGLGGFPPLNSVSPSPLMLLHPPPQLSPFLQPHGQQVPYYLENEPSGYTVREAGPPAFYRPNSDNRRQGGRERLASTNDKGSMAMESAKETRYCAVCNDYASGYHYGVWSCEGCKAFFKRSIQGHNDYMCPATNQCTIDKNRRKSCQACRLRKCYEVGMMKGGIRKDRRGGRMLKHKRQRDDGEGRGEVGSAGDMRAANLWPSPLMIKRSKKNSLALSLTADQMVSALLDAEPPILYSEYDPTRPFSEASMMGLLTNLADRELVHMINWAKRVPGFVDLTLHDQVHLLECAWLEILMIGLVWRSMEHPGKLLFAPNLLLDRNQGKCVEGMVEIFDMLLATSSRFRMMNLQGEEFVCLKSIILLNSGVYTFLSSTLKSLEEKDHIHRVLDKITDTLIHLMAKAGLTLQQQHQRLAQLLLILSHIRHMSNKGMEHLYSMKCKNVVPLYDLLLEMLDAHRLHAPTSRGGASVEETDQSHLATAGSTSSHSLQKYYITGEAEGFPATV
Androgen receptor (Homo sapiens), sequence (P10275 whole entry, looked up): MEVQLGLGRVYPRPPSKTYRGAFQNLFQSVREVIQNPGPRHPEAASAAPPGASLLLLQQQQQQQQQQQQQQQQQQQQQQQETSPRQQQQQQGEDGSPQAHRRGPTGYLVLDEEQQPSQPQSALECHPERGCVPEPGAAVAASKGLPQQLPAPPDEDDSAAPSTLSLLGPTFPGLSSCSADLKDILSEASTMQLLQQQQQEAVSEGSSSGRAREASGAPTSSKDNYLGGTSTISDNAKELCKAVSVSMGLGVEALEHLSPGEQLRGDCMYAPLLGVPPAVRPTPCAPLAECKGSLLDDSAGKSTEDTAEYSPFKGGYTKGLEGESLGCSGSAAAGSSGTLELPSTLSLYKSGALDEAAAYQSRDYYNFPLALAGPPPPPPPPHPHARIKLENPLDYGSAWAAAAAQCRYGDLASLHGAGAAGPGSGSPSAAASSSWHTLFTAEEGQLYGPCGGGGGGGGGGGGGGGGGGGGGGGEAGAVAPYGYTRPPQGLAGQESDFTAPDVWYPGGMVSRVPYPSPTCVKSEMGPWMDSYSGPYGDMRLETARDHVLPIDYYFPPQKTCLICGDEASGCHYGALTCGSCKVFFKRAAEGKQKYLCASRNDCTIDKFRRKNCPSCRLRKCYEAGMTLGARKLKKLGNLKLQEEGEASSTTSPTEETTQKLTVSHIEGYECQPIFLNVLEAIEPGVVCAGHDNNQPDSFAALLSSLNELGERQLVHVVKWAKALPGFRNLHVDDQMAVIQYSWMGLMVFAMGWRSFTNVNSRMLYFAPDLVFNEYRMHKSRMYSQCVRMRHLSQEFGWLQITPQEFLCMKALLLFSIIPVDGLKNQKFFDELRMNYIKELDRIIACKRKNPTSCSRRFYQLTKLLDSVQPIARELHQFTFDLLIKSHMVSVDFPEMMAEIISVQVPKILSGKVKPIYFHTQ

CC(C)N=C=NC(C)C
inactive: Potency [1] | Potency [2] | Potency [3] | Potency [4] | Potency [5] | Potency [6] | Potency [7] | Potency [8] | Potency [9] | Potency [10] | Potency [11] | Potency [12] | outcome [13] | Potency [14] | Potency [15] | outcome [16] | outcome [17] | Potency [18]

CCCCCCC=O
inactive: Potency [1] | Potency [2] | Potency [3] | Potency [4] | Potency [5] | Potency [6] | Potency [7] | Potency [8] | Potency [9] | Potency [10] | Potency [11] | Potency [12] | outcome [13] | Potency [15] | outcome [16] | outcome [17] | Potency [18]

C=CCOC(=O)COCCC(C)C
inactive: Potency [1] | Potency [2] | Potency [3] | Potency [4] | Potency [5] | Potency [6] | Potency [7] | Potency [8] | Potency [9] | Potency [19] | Potency [10] | Potency [12] | outcome [13] | Potency [14] | Potency [15] | outcome [16] | outcome [17] | Potency [18]

Cc1ccc(Br)cc1
inactive: Potency [1] | Potency [2] | Potency [3] | Potency [4] | Potency [5] | Potency [6] | Potency [7] | Potency [8] | Potency [9] | Potency [19] | Potency [10] | Potency [11] | Potency [12] | outcome [13] | Potency [14] | Potency [15] | outcome [16] | outcome [17] | Potency [18]

CC(=O)Nc1cccc(N)c1
inactive: Potency [1] | Potency [2] | Potency [3] | Potency [4] | Potency [5] | Potency [6] | Potency [7] | Potency [8] | Potency [9] | Potency [19] | Potency [10] | Potency [12] | outcome [13] | Potency [14] | Potency [15] | outcome [16] | outcome [17] | Potency [18]

CCC=O
inactive: Potency [1] | Potency [2] | Potency [3] | Potency [4] | Potency [5] | Potency [6] | Potency [7] | Potency [8] | Potency [9] | Potency [19] | Potency [10] | Potency [12] | outcome [13] | Potency [14] | Potency [15] | outcome [16] | outcome [17] | Potency [18]

CCCCCCCCC
inactive: Potency [1] | Potency [2] | Potency [3] | Potency [4] | Potency [5] | Potency [6] | Potency [7] | Potency [8] | Potency [9] | Potency [19] | Potency [10] | Potency [11] | Potency [12] | outcome [13] | Potency [15] | outcome [16] | outcome [17] | Potency [18]

Fc1ccccc1
inactive: Potency [1] | Potency [2] | Potency [3] | Potency [4] | Potency [5] | Potency [6] | Potency [7] | Potency [8] | Potency [9] | Potency [19] | Potency [10] | Potency [11] | Potency [12] | outcome [13] | Potency [14] | Potency [15] | outcome [16] | outcome [17] | Potency [18]

CCC(O)C(C)(C)C (centres undefined)
inactive: Potency [1] | Potency [2] | Potency [3] | Potency [4] | Potency [5] | Potency [6] | Potency [7] | Potency [8] | Potency [9] | Potency [19] | Potency [10] | Potency [11] | outcome [13] | Potency [14] | Potency [15] | outcome [16] | outcome [17] | Potency [18]

O=C(Cl)c1c(Cl)cccc1Cl
inactive: Potency [1] | Potency [2] | Potency [3] | Potency [4] | Potency [5] | Potency [6] | Potency [7] | Potency [8] | Potency [9] | Potency [19] | Potency [10] | Potency [11] | outcome [13] | Potency [14] | Potency [15] | outcome [16] | outcome [17] | Potency [18]

Cc1cc(C)cc(O)c1
inactive: Potency [1] | Potency [2] | Potency [3] | Potency [4] | Potency [5] | Potency [6] | Potency [7] | Potency [8] | Potency [9] | Potency [10] | Potency [12] | outcome [13] | Potency [14] | Potency [15] | outcome [16] | outcome [17] | Potency [18]

CCOc1cc(OCC)c(C(C)=O)cc1OCC
inactive: Potency [1] | Potency [2] | Potency [3] | Potency [4] | Potency [5] | Potency [6] | Potency [7] | Potency [8] | Potency [19] | Potency [10] | Potency [11] | Potency [12] | outcome [13] | Potency [14] | Potency [15] | outcome [16] | outcome [17] | activation [20] -14.7%

CCOC(C)(C)C
inactive: Potency [1] | Potency [2] | Potency [3] | Potency [4] | Potency [5] | Potency [6] | Potency [7] | Potency [8] | Potency [9] | Potency [19] | Potency [10] | Potency [11] | Potency [12] | outcome [13] | Potency [14] | Potency [15] | outcome [16] | outcome [17]
